Results as given in PubChem BioAssay (Tox21).
Results filed as inconclusive are left out. The source made the active and inactive calls. Calls come from the whole dose curve; as a rule, active = well fitted cell-killing curve with a large enough effect in the repeat runs; inconclusive = weak or mixed curves, or effect the other way; inactive = no such curve, though single readings can be large or run the other way.

Assay: qHTS assay for small molecule activators of the heat shock response signaling pathway - cell viability counter screen (AID 743209); note: nearly all actives have a fitted effect of over 50% in size
Settings: HSE-bla HeLa viability, CellTiter-Glo luminescence, 5 h; series mostly up to 62.6 µM; activity change, negative = cytotoxicity: at the top concentration
Text: U.S. Tox21 Program National Center for Advancing Translational Sciences [NCATS] NIH Chemical Genomics Center [NCGC] U.S. Environmental Protection Agency [EPA] National Institutes of Environmental Health Sciences [NIEHS] National Toxicology Program [NTP] U.S. Food and Drug Administration [FDA] Tox21 Assay Overview: Various chemicals, environmental and physiological stress conditions may lead to the activation of heat shock response/ unfolded protein response (HSR/UPR). There are three heat shock transcription factors (HSFs) (HSF-1, -2, and -4) mediating transcriptional regulation of the human HSR. To identify the compounds that activate HSR signaling, HSE-bla HeLa cell line (Invitrogen, Carlsbad, CA, USA) containing a beta-lactamase reporter gene under the control of the heat shock response elements was used to screen Tox21 10K compound library. The cytotoxicity of the Tox21 compound library against the HSE-bla HeLa cell line was tested in parallel by measuring the cell viability using CellTiter-Glo assay (Promega, Madison, WI) in the same wells.
Tox21 Assay Protocol Summary: The CellSensor HSE-bla HeLa cells (Invitrogen, Carlsbad, CA, USA) were dispensed at 1500 cells/6uL/well into 1536-well black wall/clear bottom plates using a Multidrop combi (Thermo Fisher Scientific, Waltham, MA) dispenser. After the assay plates were incubated at 37 C and 5% CO2 overnight, 23 nL of compounds dissolved in DMSO, positive controls or DMSO only was transferred to the assay plate by a Pintool station (Kalypsys, San Diego, CA). The plates were incubated at 37 C for 5 h. After 1 uL of LiveBLAzerTM B/G FRET substrate was added using a Flying Reagent Dispenser (FRD, Beckman Coulter, Indianapolis, IN, USA), the plates were incubated at room temperature for 2.5 h, and fluorescence intensity was measured by an Envision plate reader (PerkinElmer, Shelton, CT). For cell viability readout that measures cytotoxicity, 3 ul/well of CellTiter-Glo reagent was added into the assay plates using a FRD. After 30 min incubation at room temperature, the luminescence intensity in the plates was measured using a ViewLux (PerkinElmer) plate reader.
% is set by controls: 0 for no effect and ±100 for the full control effect.

Structure (SMILES) | activity change, negative = cytotoxicity | outcome
C=C1CC[C@H]2C[C@@H]1C2(C)C | 4.43% (inactive) | –
CC(=O)N(CC(O)CO)c1c(I)c(C(=O)NCCO)c(I)c(C(=O)NCC(O)CO)c1I (stereo not given) | -0.693% (inactive) | –
CC(C[N+](C)(C)C)OC(N)=O (stereo not given) | -6.07% (inactive) | –
CCOC(=O)CCC(C)=O | -0.199% (inactive) | –
CC(=O)Nc1ccc(S(N)(=O)=O)cc1 | 3.61% (inactive) | –
NS(=O)(=O)c1cc(C(=O)NN2C[C@H]3[C@H]4CCC(C4)[C@H]3C2)ccc1Cl | 0.885% (inactive) | –
Cc1c(NC(C)C)c(=O)n(-c2ccccc2)n1C | -4.9% (inactive) | –
COCCc1ccc(OCC(O)CNC(C)C)cc1 (stereo not given) | -27.1% (inactive) | –
COC(=O)C1=C(C)NC(C)=C(C(=O)OC)C1c1ccccc1[N+](=O)[O-] | – | inactive
C[C@H](NC(CCc1ccccc1)C(=O)O)C(=O)N1CCC[C@H]1C(=O)O (stereo not given in full) | 6.36% (inactive) | –
O=C(O)CN(CCOCCOCCN(CC(=O)O)CC(=O)O)CC(=O)O | -15.4% [at 0.55 µM] (inactive) | –
CCC(C)S (stereo not given) | -3.21% [at 2.7 µM] (inactive) | –
Nc1ccc(S(=O)(=O)Nc2ccnn2-c2ccccc2)cc1 | 15.3% [at 29.1 µM] (inactive) | –
C=CCCCCCCCCC=O | 6.07% (inactive) | –
COC(=O)CCSCCC(=O)OC | -3.04% (inactive) | –
COc1ccccc1OCC(O)CN1CCN(CC(=O)Nc2c(C)cccc2C)CC1 (stereo not given) | 15.3% (inactive) | –
NC(=O)c1cn(Cc2c(F)cccc2F)nn1 | 24.5% (inactive) | –
OC1CCCCC1c1ccccc1 (stereo not given) | 2.85% (inactive) | –
NS(=O)(=O)c1cc2c(cc1Cl)NC(C1CC3C=CC1C3)NS2(=O)=O (stereo not given) | -2.09% (inactive) | –
CC(C)OC(=O)c1ccccc1 | 0.885% [at 81.1 µM] (inactive) | –

Structure (SMILES) | activity change, negative = cytotoxicity | outcome
CC(C)(O)C#CC(C)(C)O | 10.3% [at 81.1 µM] (inactive) | –
CC(C)(C)c1nnc(NS(=O)(=O)c2ccccc2)s1 | -4.06% (inactive) | –
COc1ccc(CCN(C)CCCC(C#N)(c2cc(OC)c(OC)c(OC)c2)C(C)C)cc1OC (stereo not given) | 6.65% (inactive) | –
CCO/C([O-])=N/c1c[n+](N2CCOCC2)no1 | 3.69% (inactive) | –
CN1C(=O)N(C)C(O)C1O (stereo not given) | -4.6% (inactive) | –
CCCN(CCC)CCc1cccc2c1CC(=O)N2 | -6.06% (inactive) | –
O=C1CCCN1C1CCCCC1 | -2.57% (inactive) | –
O=[N+]([O-])c1ccc(F)cc1F | 0.607% [at 81.1 µM] (inactive) | –
CC(C)(CC(=O)O)C(=O)O | -8.15% (inactive) | –
O=C(O)c1ccccc1OP(=O)(O)O | -10.1% (inactive) | –
CC/C=C\CC/C=C/C(OCC)OCC | 4.73% (inactive) | –
O=C1CCCC(=O)C1 | -1.55% (inactive) | –
C/C=C(\C)C#N | 4.07% (inactive) | –
Cn1c(N)c(N=O)c(=O)n(C)c1=O | 4.52% [at 81.1 µM] (inactive) | –
CC(C)(C)NCCNC(C)(C)C | -11.3% (inactive) | –
O=C(CCCN1CCC(O)(c2cccc(C(F)(F)F)c2)CC1)c1ccc(F)cc1 | 1.32% (inactive) | –
Cc1sccc1Br | 3.12% (inactive) | –
NC(=O)c1ccc([N+](=O)[O-])cc1 | -6.52% (inactive) | –
COC(=O)CC(C)=O | 11.2% (inactive) | –
CC(C)=CCCC(C)CC(=O)O (stereo not given) | -3.59% (inactive) | –
